# ST2 IL33 inh: inhibitors of human ST2 (IL1RL1) binding to IL-33, primary screen, biochemical, AlphaLISA | hit rate 2.3% among 78,000 | AlphaLISA ST2-Fc/biotin-IL-33 interaction, 1 h | inhibition, % for hits at 17 µM; in the data active = inhibition above about 30%
# Target sequence (Q01638 whole entry, looked up): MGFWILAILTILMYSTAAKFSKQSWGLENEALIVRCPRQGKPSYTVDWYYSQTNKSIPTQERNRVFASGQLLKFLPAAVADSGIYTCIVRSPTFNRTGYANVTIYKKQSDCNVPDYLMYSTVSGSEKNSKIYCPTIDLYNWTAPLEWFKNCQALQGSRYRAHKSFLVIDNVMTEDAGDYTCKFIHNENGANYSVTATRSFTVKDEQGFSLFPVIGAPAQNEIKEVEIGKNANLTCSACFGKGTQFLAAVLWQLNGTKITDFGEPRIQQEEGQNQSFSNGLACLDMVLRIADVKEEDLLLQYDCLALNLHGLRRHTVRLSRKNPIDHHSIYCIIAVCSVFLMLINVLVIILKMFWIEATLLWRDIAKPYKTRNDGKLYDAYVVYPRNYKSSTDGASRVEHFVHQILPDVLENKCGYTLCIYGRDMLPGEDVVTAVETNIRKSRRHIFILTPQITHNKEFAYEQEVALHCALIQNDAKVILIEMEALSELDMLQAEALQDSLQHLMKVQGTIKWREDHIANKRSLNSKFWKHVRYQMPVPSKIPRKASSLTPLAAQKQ
# Active calls of the source: *; i = inactive. Shown is part of a subset that was picked to be rich in hits.
SMILES,ST2 IL33 inh
CCCOc1ccc(-c2nc3s/c(=C\c4ccco4)c(=O)n3n2)cc1,i
N#Cc1ccc(Oc2ccc(C(=O)O)cc2)cc1C#N,i
Cc1cccc2oc(-c3ccc(N=Cc4cccc([N+](=O)[O-])c4O)cc3)nc12,i
CCOC(=O)c1cnc2ccccc2c1Nc1cccc(C)c1,i
O=c1[nH]c2ccc(N=Cc3cc(O)ccc3Br)cc2[nH]1,i
CC(C)(O)C#Cc1ccc(C(=O)N2CCCC(C(=O)c3ccc4ccccc4c3)C2)o1 (configuration not stated),i
CCOc1ccccc1/C=C(\C#N)c1nc(-c2ccc([N+](=O)[O-])cc2)cs1,i
CN(C/C=C/c1ccccc1)CC1(CO)CC1,i
COc1ccc(C(=O)N2CCCCCC2)cc1OC,i
CCOC(=O)CSc1cc(C(=O)O)c2ccccc2n1,i
O=C1c2ccc(Oc3ccc([N+](=O)[O-])cc3)cc2C(=O)N1c1nccs1,i
CCN1CCN(CCCNC(=O)CSc2cc(=O)n(C)c3ccccc23)CC1,i
Cc1cc(C)n(-c2nc(-c3ccccc3)cc(-c3ccccc3O)n2)n1,i
CCN(Cc1ccncc1)C(=O)C(c1cccc(C)c1)N(C)C (configuration not stated),i
CCN(CC)S(=O)(=O)c1ccc2oc(C(=O)NCc3ccc4c(c3)OCO4)c(C)c2c1,i
CNCC(=O)NCCn1nc(-c2ccccc2)ccc1=O,i
O=C(O)CCCC[C@@H]1CCSS1,i
COC(=O)c1sc2ccccc2c1NC(=O)c1cc(Cl)sc1Cl,i
COc1cccc(/C=C2\SC(N3CCN(C)CC3)=NC2=O)c1OC,i
O=C(NC[C@H]1O[C@@H](CO)[C@@H](O)[C@H]1N1CCN(c2cccc(C(F)(F)F)c2)CC1)Nc1cccc(Cl)c1,i
CC(CCN(C)Cc1ncc[nH]1)c1ccccc1 (configuration not stated),i
CC(=O)c1ccc(N2CN=c3s/c(=C\c4cccc([N+](=O)[O-])c4)c(=O)n3C2)cc1,i
O=C(COc1ccc(Cl)cc1Cl)NCc1ccccc1,i
Cc1ccc(S(=O)(=O)N(CC(=O)N2CCc3ccccc3C2)c2ccc(F)cc2)cc1,i
Cc1nn(C)c(Cl)c1C1CC(=O)Nc2n[nH]c(-c3cccs3)c21 (configuration not stated),i
SMILES,ST2 IL33 inh
COc1cc(C(=O)N2N=C(c3ccccc3)CC2c2ccc(N(C)C)cc2)cc(OC)c1OC (configuration not stated),48%*
O=[N+]([O-])c1ccc(N2CCN(S(=O)(=O)c3ccc(Cl)cc3)CC2)cc1,35%*
C=CCC1(CC=C)CCCN1C(=O)CC(=O)Nc1ccc(C)cc1C,i
O=C(Nc1ccc(F)cc1F)c1cc(-c2ccc(Br)cc2)on1,i
CCN1C(=O)/C(=C2/Sc3ccc(OC)cc3N2C)SC1=Nc1ccc(C(C)=O)cc1,i
Cc1[nH]cnc1CSCCNC(=O)CC1COCCN1 (configuration not stated),i
CNc1ncc(CN(C)c2nc(-c3cccnc3)nc3c2cnn3C)cn1,46%*
CC(=O)c1ccc(NC(=O)c2ccc(-c3ccccc3)cc2)cc1,30%*
Cc1c(C(=O)NCCCN2CCOCC2)cnn1-c1nccc(-c2cc3ccccc3o2)n1,i
O=C(Nc1ccccc1)c1ccc(S(=O)(=O)N2CCCCC2)cc1,i
CC1=NN(c2ccc(Br)cc2)C(=O)/C1=C/c1cccs1,39%*
COc1ccc(/C(N)=N\OC(=O)c2ccc3c(c2)OCO3)cc1OC,i
CCOC(=O)c1c(NC(=O)c2sc3ccccc3c2Cl)sc2c1CCN(C)C2,38%*
COc1cc(/C=C(\C#N)c2nc3ccc(C)cc3[nH]2)cc(OC)c1O,34%*
COc1ccc(NC(=O)CSc2ncccn2)cc1,i
CSc1ccc(C2C(C(=O)Nc3ccc(C)cc3C)=C(C)Nc3ncnn32)cc1 (configuration not stated),i
CCC(C)OC(=O)C1=C(C)NC2=C(C(=O)C(C(=O)OC)C(C)C2)C1c1c(F)cccc1Cl (configuration not stated),i
O=C1c2ccccc2C(=O)C1c1ccncc1,99%*
COC(=O)Oc1cc2oc(=O)sc2cc1Cl,i
O=C1NC(=Nc2cccc([N+](=O)[O-])c2)SC1(CO)CO,i
O=[N+]([O-])c1cccc(CN2CCC(N3CCCCCC3)CC2)c1,i
COc1ccc(OCc2nc(C#N)c(NCCN3CCOCC3)o2)cc1,i
COc1ccc(N2CC(NC(=O)CCc3ccccc3)CC2=O)cc1 (configuration not stated),i
COc1ccc(N2CCSC2C(=O)c2ccccc2)cc1 (configuration not stated),32%*
Cc1cc(Nc2ccccc2)nc(Nc2ccc(NC(=O)c3ccccc3)cc2)n1,32%*
SMILES,ST2 IL33 inh
Ic1ccc(-c2csc(Nc3ccc4c(c3)OCO4)n2)cc1,i
CN1C[C@@H](NC(=O)CC(C)(C)C)C[C@H]1c1nc(-c2cnccn2)no1,34%*
O=C(CSC1CC(=O)N(c2ccccc2F)C1=O)Nc1cccc(Cl)c1 (configuration not stated),i
O=[N+]([O-])c1ccc(N2CCOCC2)cc1NCCCO,i
O=C(O)C1CCCCC1C(=O)N1CCC(Cc2ccccc2)CC1 (configuration not stated),i
Cc1cccc(N2CCN(C(=O)c3ccccc3N3CCOCC3)CC2)n1,i
CC(SC1=NN2CCCC(=O)N=C2S1)c1ccccc1 (configuration not stated),i
C=C(C)C(O)C(OC)c1c(OC)ccc2ccc(=O)oc12 (configuration not stated),i
CCc1ccc(NC(=O)c2ccc(N(Cc3ccccc3)S(C)(=O)=O)cc2)cc1,i
N#CC1=C(N)OC2=C(C(=O)CC(c3ccccc3)C2)C1c1ccc(Cl)c(Cl)c1 (configuration not stated),i
COc1ccc(Nc2cc(C)nc(-c3ccccc3)n2)cc1,i
CCOC(=O)C1(Cc2ccccc2Cl)CCN(C(=O)C#Cc2ccccc2)CC1,i
CCN(CC)c1cc(C)c2cc(NC(=O)c3cnccn3)ccc2n1,i
Nc1nonc1-c1noc(COc2ccc(Br)cc2)n1,i
Cc1ccc(C2=N/C(=C\c3cccnc3)C(=O)O2)cc1[N+](=O)[O-],i
CCOC(=O)c1c(NC(=O)c2cc(-c3ccco3)on2)sc(C)c1C,i
C=CCN1C(=Nc2cccnc2)SCC1(O)c1ccc(OC)cc1 (configuration not stated),61%*
COc1cccc2cc(C(=O)NC(C)=O)c(=Nc3cccc(F)c3)oc12,i
COc1ccc(Nc2cc(C)nc(Nc3ccc(NC(=O)CCC4CCCC4)cc3)n2)cc1,30%*
Oc1c(Br)cc(C=Nc2ccc(N3CCOCC3)cc2)c(O)c1Br,52%*
CC(C)(C)c1ccc(C(=O)Nc2ccccc2F)cc1,i

# Compound activity as filed in PubChem.
